From PubChem BioAssay AID372 (MTDP, 2006)
In all, about 100,000 compounds went through this assay and about 770 (0.77%) were called active. The entries come from a sample that favours actives as a whole. Values without a mark were called inactive. Cut-off read from the data, not from the text of the source: active = inhibition above about 50%; inactive = the rest.

The compounds below were run against Gag-Pol polyprotein (Human immunodeficiency virus type 1 group M subtype B (isolate HXB2)) (UniProt P04585) (assay: RNase H inhibition, HIV 1 Gag Pol polyprotein, FRET biochemical assay, screening (AID 372)). Conditions: HIV-1 RT RNase H, FRET RNA/DNA substrate fluorescence; at 10 µM; stronger effect = higher value.

Compared with `COc1ccc(NC(=O)C2CC(C)=C(C)CC2C(=O)O)cc1` (centres undefined), `CC1=C(C)CC(C(=O)Nc2ccc(Br)cc2)C(C(=O)O)C1` (centres undefined) is higher in inhibition: 2% for the first, 8% for the second.

Compared with `Cc1cc(NS(=O)(=O)c2ccc(NC(=S)NC(=O)c3ccc(Br)cc3)cc2)no1`, `COC(=O)c1ccccc1NS(=O)(=O)c1ccc(NC(C)=O)cc1` is higher in inhibition: 1% for the first, 4% for the second.

First: Cc1cc(OCc2nc(-c3ccc(Cl)cc3Cl)no2)ccc1Br
Second: CCOC(=O)C1=C(C)N=c2s/c(=C\c3ccc(-c4ccc(Cl)cc4Cl)o3)c(=O)n2C1c1ccc(C)cc1 (centres undefined)
The inhibition of the first is higher: 7% for the first, 5% for the second.

First: Cc1n[nH]c(C)c1Sc1ccc(Cl)cc1
Second: Cc1nn(C)c(C)c1Sc1ccc(Br)cc1
The inhibition of the first is lower: 17% for the first, 37% for the second.

First: COc1cccc(/C=C2\C(=O)NC(=O)N(c3ccc(Cl)c(Cl)c3)C2=O)c1
Second: COc1ccccc1-n1c(O)c(C=C2C=Nc3ccccc32)c(=O)[nH]c1=S
The inhibition of the first is lower: 1% for the first, 7% for the second.

Going from `CCc1c(C)c2ccc(OC)c(C)c2oc1=O` to `COc1ccc([N+](=O)[O-])cc1-c1ccc(/C=C(\C#N)c2nc3ccc(C)cc3[nH]2)o1`, the inhibition rises from 8% to 34%.

Compared with `COc1ccc(S(=O)(=O)N(CC(=O)Nc2ccc(C(N)=O)cc2)c2ccc(C)cc2)cc1OC`, `COC(=O)c1ccc(NC(=O)Cc2ccc(OC)cc2)cc1` is lower in inhibition: 4% for the first, 1% for the second.

Compared with `C=CCc1cccc(/C=N/c2nc3ccccc3n2CCC)c1O`, `CCn1c2ccccc2c2cc(NC(=O)COc3ccccc3Cl)ccc21` is lower in inhibition: 17% for the first, 7% for the second.

`CC(CO)(CO)N=Cc1c(O)n(-c2ccccc2)c(=S)[nH]c1=O` and `COc1ccc(N=CC2=C(O)CC(c3ccccc3)CC2=O)cc1OC` (centres undefined) are the same in inhibition: 0% for the first, 0% for the second.

Compared with `CS(=O)(=O)N(Cc1ccc(Cl)cc1)c1ccc(C(=O)N2CCOCC2)cc1`, `CCOC(=O)N1CCN(C(=O)c2ccc(N(Cc3ccc(Cl)cc3)S(C)(=O)=O)cc2)CC1` is lower in inhibition: 8% for the first, 3% for the second.

Compared with `CS(=O)(=O)N(Cc1ccc(Cl)cc1)c1ccc(C(=O)Nc2cccc(C(F)(F)F)c2)cc1`, `CS(=O)(=O)N(Cc1ccc(C(=O)Nc2cccc(C(F)(F)F)c2)cc1)c1cccc(Cl)c1` is lower in inhibition: 1% for the first, 0% for the second.

First: Cc1ccc(Cl)cc1NC(=O)c1ccc(CN(c2ccccc2)S(C)(=O)=O)cc1
Second: COc1ccccc1NC(=O)c1ccc(CN(c2ccccc2)S(C)(=O)=O)cc1
The inhibition of the first is higher: 10% for the first, 0% for the second.

Going from `CN1CCN(C2=NC(=O)/C(=C/c3ccc4c(c3)OCO4)S2)CC1` to `Cc1cccc(N2CCN(C(=O)c3ccc(Br)cc3)CC2)c1C`, the inhibition rises from 8% to 18%.

Going from `O=C(C[n+]1cccc(NC(=O)c2ccccc2)c1)c1ccc2c(c1)Cc1ccccc1-2` to `CCOc1ccc(C(=O)Nc2ccc(CC)cc2)cc1[N+](=O)[O-]`, the inhibition falls from 24% to 9%.

Going from `Cc1ccc(S(=O)(=O)Nc2ccccn2)cc1C` to `COC(=O)c1ccccc1NS(=O)(=O)c1ccc(Cl)cc1`, the inhibition rises from 0% to 12%.

First: O=P(CCCO)(c1ccc(Cl)cc1)c1ccc(Cl)cc1
Second: CCSc1nnc(NC(=O)c2ccc(Cl)cc2)s1
The inhibition of the first is lower: 1% for the first, 4% for the second.

First: O=C1C2C3C=CC(C3)C2C(=O)N1CNc1ccccc1 (centres undefined)
Second: COc1ccc(S(=O)(=O)N(CCc2ccccc2)CC(=O)NC2CCCCC2)cc1
The inhibition of the first is higher: 6% for the first, 4% for the second.

Compared with `COc1cc(C=O)ccc1OCCCCOc1cccc(Oc2ccccc2)c1`, `COc1cc(C=O)ccc1OCCOc1cccc(Oc2ccccc2)c1` is lower in inhibition: 44% for the first, 21% for the second.

Compared with `Cc1ccc2nc(/C(C#N)=C/c3ccc(-c4cc([N+](=O)[O-])ccc4O)o3)[nH]c2c1`, `CCOC(=O)c1ccc(NC(=O)Cc2ccc(Br)cc2)cc1` is lower in inhibition: 6% for the first, 3% for the second.

Going from `COc1nc(S(=O)(=O)c2ccc(C)cc2)c(Cl)s1` to `Cc1ccc(S(=O)(=O)c2nc(N)sc2Cl)cc1`, the inhibition rises from 0% to 30%.

For `CCc1nnc(NC(=O)c2cnccn2)s1`, the inhibition was 9%.

In the case of `Cc1n[nH]c(C)c1Sc1ccc(Br)cc1`, the inhibition is reported as 50% (active).
With `COc1ccc(Cl)cc1NC(=O)c1ccc(CN(c2ccccc2)S(C)(=O)=O)cc1` the inhibition was 56% (active).
With `CS(=O)(=O)N(Cc1ccc(C(=O)Nc2cccc(C(F)(F)F)c2)cc1)c1ccccc1` the inhibition was 58% (active).
`CS(=O)(=O)N(Cc1ccc(Cl)cc1)c1ccc(C(=O)N2CCCC2)cc1` was tested, and the inhibition was 57% (active).
For `COC(=O)c1ccccc1NS(=O)(=O)c1ccccc1`, the inhibition was 57% (active).
In the case of `Cc1ccc([N+](=O)[O-])cc1-c1ccc(/C=C(\C#N)c2nc3ccccc3[nH]2)o1`, the inhibition is reported as 58% (active).
For `Cc1ccc(S(=O)(=O)c2nc(Nc3ccccc3C)sc2Cl)cc1`, the inhibition was 59% (active).
With `CCSc1nnc(NC(=O)c2cnccn2)s1` the inhibition was 57% (active).
